In PubChem BioAssay:

Test: signal quenchers or enhancers, Cy5 substrate/SSB – biochemical, NIH Clinical Collection, E. coli SSB, artefact control for HCV NS3 helicase inhibitor project (AID 743268)
Conditions: Cy5-oligo bound E. coli SSB, fluorescence interference; call rule not given here

Fluorescence ratio, inactive:
O=C1N=C(O)CN1N=Cc1ccc(-c2ccc([N+](=O)[O-])cc2)o1 1.04
CC(=O)O[C@@]12CO[C@@H]1C[C@H](O)[C@@]1(C)C(=O)[C@H](O)C3=C(C)[C@@H](OC(=O)[C@H](O)[C@@H](NC(=O)OC(C)(C)C)c4ccccc4)C[C@](O)([C@@H](OC(=O)c4ccccc4)[C@H]21)C3(C)C 0.95
CC1c2cccc(O)c2C(O)=C2C(=O)[C@]3(O)C(O)=C(C(N)=O)C(=O)[C@@H](N(C)C)[C@@H]3C[C@@H]21 (some centres undefined) 1.04
C=CC1=C(C(=O)O)N2C(=O)[C@@H](NC(=O)C(=NO)c3csc(N)n3)[C@H]2SC1 1
C[C@H]1O[C@@H](O[C@H]2[C@@H](O)C[C@H](O[C@H]3[C@@H](O)C[C@H](O[C@H]4CC[C@@]5(C)[C@H](CC[C@@H]6[C@@H]5C[C@@H](O)[C@]5(C)C(C7=CC(=O)OC7)CC[C@]65O)C4)O[C@@H]3C)O[C@@H]2C)C[C@H](O)[C@@H]1O (some centres undefined) 0.93
CON=C(C(=O)N[C@@H]1C(=O)N2C(C(=O)O)=C(COC(N)=O)CS[C@H]12)c1ccco1 1.07
Cc1cc(=O)oc2cc(NC(=O)C3CCC(=O)N3)ccc12 (centres undefined) 0.96
N[C@@H](C(=O)N[C@@H]1C(=O)N2C(C(=O)O)=C(CSc3cn[nH]n3)CS[C@H]12)c1ccc(O)cc1 (tested in a mixture with another compound) 1.06
CN1CCN2c3ncccc3Cc3ccccc3[C@@H]2C1 1
